TrxR1 inh: qHTS Assay for Inhibitors of Mammalian Selenoprotein Thioredoxin Reductase 1 (TrxR1): qHTS; Potency, µM (highest dose often 114 µM), usual class: inhibitors; recombinant rTrxR1, NADPH fluorescence consumption, selenite substrate; AID 588453, 2011; Thioredoxin reductase 1, cytoplasmic (Rattus norvegicus), O89049; hit rate 1% among 390,000; further: nearly all actives have a fitted effect of over 65% in size
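Rat TrxR1 (90 nM in the dispensed reagent) was pre-reduced with 400 uM NADPH for 5 min at room temperature, then incubated with compound for 15 min. After 400 uM selenite was added, NADPH fluorescence (Ex 340/Em 450 nm) was followed for 8 min.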
TrxR1 substrate: qHTS Assay for Substrates of Mammalian Selenoprotein Thioredoxin Reductase 1 (TrxR1): qHTS; hit rate 0.01% among 390,000; Potency, µM (series often up to 114 µM); purified TrxR1 substrate turnover, NADPH consumption readout; further: nearly all actives have a fitted effect of over 50% in size
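Rat TrxR1, dispensed at 90 nM, was prereduced with 400 uM NADPH (final) for 5 min at ~22 deg C, then incubated with compound 15 min before 400 uM selenite. A first-read NADPH fluorescence drop versus no-compound background flagged substrates.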
NPSR antag: qHTS Assay for Antagonists of the Neuropeptide S Receptor: cAMP Signal Transduction | Q6W5P4 | CHO-NPSR cells, cAMP TR-FRET, antagonist mode | Potency, µM (top dose mostly 38.3 µM), hits mostly inhibitors | hit rate 1% among 220,000; further: nearly all actives have a fitted effect of over 50% in size
GALK inh: qHTS Assay for Inhibitors of Human Galactokinase (GALK); P51570; Purified GALK, Kinase-Glo residual ATP luminescence; hit rate 0.007% among 270,000; Potency, µM (doses to about 57.5 µM), hits mostly inhibitors
Target sequence (P51570 whole entry, looked up): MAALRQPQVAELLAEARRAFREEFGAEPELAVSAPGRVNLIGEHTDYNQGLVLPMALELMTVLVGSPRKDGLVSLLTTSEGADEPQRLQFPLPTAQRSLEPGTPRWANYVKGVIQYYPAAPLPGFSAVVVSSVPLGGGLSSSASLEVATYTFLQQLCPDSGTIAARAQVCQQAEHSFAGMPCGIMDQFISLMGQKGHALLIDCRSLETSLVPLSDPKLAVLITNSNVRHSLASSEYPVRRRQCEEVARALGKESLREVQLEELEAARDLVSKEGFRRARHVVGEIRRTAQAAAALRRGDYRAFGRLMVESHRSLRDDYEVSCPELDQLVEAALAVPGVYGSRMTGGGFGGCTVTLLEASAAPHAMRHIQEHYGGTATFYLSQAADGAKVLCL
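Galactose (100 uM) and ATP (35 uM) were turned over by 5 nM GALK for 1 h at RT. Kinase-Glo Plus then converted the remaining ATP into a luminescent signal.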
Numbers stand for hits; . = inactive; ? = inconclusive; / = not tested or not shown; ! = repeats disagree; [ ] = dose if it differs, or a comment. An excerpt weighted towards active compounds, which were near 1.2% of everything screened. The call rests on the fitted dose curve; in most records, active means well fitted curve in the direction sought with a large enough effect; inconclusive means small, poorly fitted or top-dose-only effect, or another doubt; inactive means no such curve, though single readings can be large; an effect the other way counts as inactive or inconclusive.

SMILES | TrxR1 inh | TrxR1 substrate | NPSR antag | GALK inh
CC(=O)Nc1ccc(S(=O)(=O)Nc2nc3ccccc3nc2Nc2ccc(C(=O)O)c(O)c2)cc1 | 79.4µM | . | / | /
CCCN1CCC(=O)N(CCC#N)CC1 | . | . | / | /
Oc1cccc(C2c3[nH]c4ccccc4c3CCN2Cc2ccoc2)c1 (stereo unspecified) | 39.8µM | . | . | .
N#CC(C#N)=Cc1ccc(OC(=O)c2ccccn2)cc1 | 13µM | . | . | .
CC(=O)OCCNc1cc(N2CCN(C)CC2)c2noc3c2c1C(=O)c1ccccc1-3 | . | . | 10µM | .
CCC1Sc2ccc(S(=O)(=O)CCC(=O)Nc3ccccc3Cl)cc2NC1=O (stereo unspecified) | . | . | / | .
O=C1C(=O)C(c2ccc(O)cc2O)Oc2cc(O)cc(O)c21 (stereo unspecified) | 4.5µM | . | / | /
CCOC(=O)c1c(-c2ccc(C)o2)csc1NC(=S)NC(=O)N(C)C | 11µM | . | . | .
O=C(CCl)Nc1cccc(S(=O)(=O)NC2=NCCCCC2)c1 | 18µM | . | / | /
Cc1nnc(SCC2=C(C(=O)O)N3C(=O)C(NC(=O)Cn4nc(C(F)F)cc4C)C3SC2)s1 (stereo unspecified) | 45µM | . | . | .
Cc1ccc(NC(=O)N/C=C/c2ccco2)cc1 | 15.8µM | . | ? | .
O=[N+]([O-])c1c(Nc2ccc(O)cc2)cc(Cl)c2nonc12 | ? | . | / | .
Cc1ccc(NN2C(=O)C=C(c3ccccc3)C2=O)cc1 | 6.3µM | . | ? | .
Cc1ccccc1-c1nc2c(=O)n(C)c(=O)nc-2n(C)n1 | 14.1µM | 12.6µM | / | /
Cc1ccc(-c2nc(CS(=O)CC(=O)N3CCN(c4ccc(F)cc4)CC3)c(C)o2)cc1 (stereo unspecified) | ? | . | / | .
CC(C)Cn1c(=O)c2ccccc2n2c(CCC(=O)N3CCN(c4ccccc4F)CC3)nnc12 | . | . | / | /
CCn1cc(C(=O)NCc2ccccc2OC)c(=O)c2cc(S(=O)(=O)N3CCCCC3)ccc21 | . | . | / | /
Cc1ccc(S(=O)(=O)ON2C(=O)c3ccccc3C2=O)c(C)c1 | 3.5µM | . | . | .
CCS(=O)(=O)c1cc([N+](=O)[O-])c(Sc2ccccc2NC(C)=O)s1 | 8.91µM | . | ? | /
COCCCNC(=O)/C=C/c1ccc(Cl)cc1Cl | . | . | . | .
COc1ccc(CCNCc2c(C(=O)O)c(C)n(Cc3ccccc3C)c2C)c(OC)c1 | . | . | / | /
O=C(CCS(=O)(=O)c1ccc(Br)s1)NCc1ccccc1 | . | . | . | .
O=C(CCCCn1c(=O)c2ccccc2n(Cc2ccccc2F)c1=O)NCc1ccccc1Cl | . | . | / | /
COc1ccc(C(=O)NCC(c2ccco2)S(=O)(=O)c2ccc(F)cc2)cc1 (stereo unspecified) | . | . | / | /
CC(C)Cn1c(SCC(=O)Nc2cccnc2Cl)nnc1-c1ccco1 | 50µM | . | / | /
SMILES | TrxR1 inh | TrxR1 substrate | NPSR antag | GALK inh
CCCCCC(=O)N(O)C1CC(=O)N(c2ccccc2)C1=O (stereo unspecified) | 3.5µM | . | . | .
CCCCn1c(CCC(=O)O)ccc1-c1cccs1 | 35.5µM | . | . | .
COc1cc2c(cc1OC)n(Cc1cccc(C(F)(F)F)c1)c(=O)n1nc(-c3ccccc3)nc21 | . | . | / | /
O=C(CCN1CCC(c2ccccc2)C1)c1cccs1 (stereo unspecified) | ? | .[11.4 µM] | . | .
COc1ccc(CNc2nc(Cl)nc3nc[nH]c23)cc1 | . | . | / | /
Cc1ccc(-n2c(Cl)c(Cl)nc(Cl)c2=O)cc1 | ? | . | 10µM | .
CN1CCN(C(c2ccc(C(F)(F)F)cc2)c2ccc3cccnc3c2O)CC1 (stereo unspecified) | 6.31µM | . | / | .
CN(CCO)c1cc(Sc2nc3ccccc3s2)c2nonc2c1[N+](=O)[O-] | 0.35µM | . | . | .
CCOC(=O)C1CCN(C(=O)CS(=O)Cc2nc(-c3ccc(C)cc3)oc2C)CC1 (stereo unspecified) | 14µM | . | . | .
O=C(CSc1n[nH]c(-c2ccccc2Cl)n1)NCCc1ccccc1 | . | . | / | /
CCc1ccc(-n2c(CCC(=O)O)ccc2-c2cccs2)cc1 | 35.5µM | . | / | /
O=C(CCN1CCc2ccccc21)c1ccc2c(c1)OCCO2 | ? | . | . | .
CC1CCCCN1S(=O)(=O)c1ccc(C(=O)Nc2sccc2C(N)=O)cc1 (stereo unspecified) | . | . | 1.6µM | .
CCOC(=O)c1ccc(NC(=O)CSc2nnc(CNC(=O)c3ccc(OC)cc3)n2CC)cc1 | . | . | / | /
CCOC(=O)C1=C(C(=O)OCC)N(CC2CCCCC2)CCC1=O | . | . | / | /
O=C(NNC1=C(C(=O)C(F)(F)F)CCC1)c1ccccc1O | . | . | . | .
O=C(COc1ccc(/C=N/NC(=O)c2cc3ccccc3o2)cc1Br)Nc1ccccc1 | . | . | 10µM | .
Cc1ccc2oc(-c3cccc(NC(=S)NC(=O)/C=C/c4ccco4)c3)nc2c1 | . | . | 2.51µM | .
Cc1ccc(C2=NN(C(=O)CCl)C(c3ccco3)C2)o1 (stereo unspecified) | 22.4µM | . | / | .
O=C(NCc1ccco1)c1cccc2c1C(=O)c1ccc(/C=C/c3ccccc3)cc1S2(=O)=O | 22µM | . | / | /
CCn1nc(C)cc1-c1nnc(SCC(=O)Nc2ccccc2)n1CCCOC | . | . | . | /
Cc1ccc(-c2cc(-c3ccc(C)o3)nc(N)c2C#N)cc1 | 50µM | . | ? | .
O=C(/C=C/c1cccc([N+](=O)[O-])c1)NCc1ccc2c(c1)OCO2 | . | . | . | .
Cc1noc(C)c1CSc1nc2ccccc2c(=O)n1-c1ccc(Cl)cc1 | . | . | 10µM | .
CCn1c(SCC(=O)Nc2cccnc2Cl)nnc1-c1ccccc1 | . | . | . | .
SMILES | TrxR1 inh | TrxR1 substrate | NPSR antag | GALK inh
COCCn1c(CCC(=O)O)ccc1-c1cccs1 | ? | . | . | .
Cc1c(Cl)cccc1NS(=O)(=O)c1ccccc1 | . | . | / | /
COc1ccc(OC)c(/C=C/C(=O)OCC(=O)N2C(C)CCCC2C)c1 (stereo unspecified) | . | . | / | /
CCn1c(SCC(=O)Nc2ccccc2)nc2c([nH]c3ccccc32)c1=O | . | . | / | /
COc1cc(C(C2C(=O)CC(C)(C)CC2=O)C2C(=O)CC(C)(C)CC2=O)ccc1O | 14µM | . | / | .
CCCCCCCCCn1c2c(c(=N)c3c1CCC3)CCC2 | . | . | 7.9µM | .
Cc1cc2c(cc1NS(=O)(=O)c1ccc(NC(=O)CC(C)C)cc1)n(C)c(=O)c(=O)n2C | . | . | / | /
CCc1c(C)nc2cc(-c3ccc(OC)c(OC)c3)nn2c1NCC1CC1 | . | . | 13µM | .
CC(=O)Oc1ccc(-c2cc3ccc(OC(C)=O)cc3oc2=O)cc1 | . | . | / | /
O=C1CCC(C(=O)N2CCOCC2)CN1Cc1ccc(Cl)cc1 (stereo unspecified) | . | . | / | .
O=C(COc1ccccc1[N+](=O)[O-])Nc1ccc(NC(=O)c2cc3ccccc3o2)cc1 | . | . | . | .
Cc1ccc2nc(N(CCN3CCOCC3)C(=O)CCS(=O)(=O)c3ccccc3)sc2c1 | . | . | / | /

Screening results as filed in PubChem.
